High-throughput results from PubChem BioAssay.
Sampled rows, rich in hits. Any-hit rate of the full collection: about 6.9%.
HP1b chromo inh = HTS for Inhibitors of HP1-beta Chromodomain Interactions with Methylated Histone Tails. Chromobox protein homolog 1 (Homo sapiens), P83916. AlphaScreen HP1-beta / biotin-H3K9me3 peptide binding. Potency, µM (doses to about 114 µM), for the others: top-dose activity change, negative = inhibition, most hits filed as inhibitors. 390,000 compounds, 0.56% hits; also: nearly all actives have a fitted effect of over 70% in size
Target sequence (P83916 whole entry, looked up): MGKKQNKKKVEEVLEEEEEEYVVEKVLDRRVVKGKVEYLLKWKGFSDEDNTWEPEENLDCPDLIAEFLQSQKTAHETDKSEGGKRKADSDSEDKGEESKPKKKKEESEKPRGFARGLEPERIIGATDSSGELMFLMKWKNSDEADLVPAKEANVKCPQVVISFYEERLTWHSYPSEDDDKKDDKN
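Compound inhibition of the preformed complex between 50 nM HP1-beta and 50 nM biotinylated H3K9me3 peptide was read by AlphaScreen. Buffer was PBS pH 7.4 with 0.01% Tween-20. Incubations ran 30 min at room temperature, with 10 ug/mL donor/acceptor beads.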
BAZ2B block = qHTS Assay for Inhibitors of BAZ2B; Potency, µM (doses to about 114 µM), for inactives: top-dose activity change, negative = inhibition, usual class: inhibitors; AID 504333, 2011; AlphaScreen BAZ2B-H3K14Ac peptide displacement; Bromodomain adjacent to zinc finger domain protein 2B (Homo sapiens), Q9UIF8; 360,000 compounds, 4.4% hits; also: % is scaled to controls: 0 for no effect and ±100 for the full control effect; nearly all actives have a fitted effect of over 60% in size
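Inhibition is scored as reduced AlphaScreen emission. The BAZ2B/b-H3(5-23)K14Ac complex (50 nM each) in PBS pH 7.4, 0.01% Tween-20 meets compound (up to 110 uM) for 30 min at RT before bead addition.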
VDR inhibitor = Inhibitors of the vitamin D receptor (VDR): qHTS; 400,000 compounds, 0.93% hits; VDR-SRC2-3 peptide fluorescence polarization, 2 h; Potency, µM, without a hit: max response, negative = inhibition, most hits filed as inhibitors; also: % is scaled to controls: 0 for no effect and ±100 for the full control effect
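Reagent solutions, kept cold and dark, are dispensed first; compounds are then pinned in at 23 nl, plates briefly spun, and incubated 2 h at ambient temperature. Inhibition of VDR–SRC2-3 peptide binding is read by fluorescence polarization.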
JMJD2A Tudor inh = qHTS Assay for Inhibitors of JMJD2A-Tudor Domain; AlphaScreen JMJD2A-Tudor / H3K4me3 peptide binding; 390,000 compounds, 4.4% hits; Potency, µM (series often up to 114 µM), for inactives: at the highest dose activity change, negative = inhibition, usual class: inhibitors; Lysine-specific demethylase 4A (Homo sapiens), O75164; also: % is scaled to controls: 0 for no effect and ±100 for the full control effect; nearly all actives have a fitted effect of over 50% in size
L3MBTL1 inh = qHTS Assay for the Inhibitors of L3MBTL1. 230,000 compounds, 0.66% hits. AlphaScreen L3MBTL1–H3K9me1 peptide binding. Potency, µM (top dose mostly 57.1 µM), for inactives: at the top dose activity, negative = inhibition, most hits filed as inhibitors. Lethal(3)malignant brain tumor-like protein 1 (Homo sapiens), Q9Y468; also: % is scaled to controls: 0 for no effect and ±100 for the full control effect; nearly all actives have a fitted effect of over 60% in size
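Read-out is AlphaScreen signal from streptavidin donor and nickel chelate acceptor beads (10 ug/mL final each) bridging L3MBTL1 (50 nM) and biotinylated K9-monomethylated H3(1-15) peptide (75 nM), after 30 min compound exposure at room temperature.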
PLK1 PBD inh = qHTS for Inhibitors of PLK1-PDB (polo-like kinase 1 - polo-box domain): Primary Screen | Serine/threonine-protein kinase PLK1 (Homo sapiens), P53350 | Plk1 PBD binding of FITC phosphopeptide, fluorescence polarization | Potency, µM, for inactives: max response, negative = inhibition, actives largely listed as inhibitors | 360,000 compounds, 2.8% hits; also: series mostly up to about 57 µM; % is scaled to controls: 0 for no effect and ±100 for the full control effect; nearly all actives have a fitted effect of over 65% in size
The depositor's hits bear a star; ? = inconclusive; · = no result given; [ ] = another dose, or the depositor's remark. Calls follow the shape of the dose curve; as a rule, active = well fitted curve in the direction sought with a large enough effect; inconclusive = small, poorly fitted or top-dose-only effect, or another doubt; inactive = no such curve, though single readings can be large; an effect the other way counts as inactive or inconclusive. Potency is read from the fitted curve at half-maximal effect.

SMILES | HP1b chromo inh | BAZ2B block | VDR inhibitor | JMJD2A Tudor inh | L3MBTL1 inh | PLK1 PBD inh
CN1CCN(CC(=O)Nc2nc(-c3c[nH]c4ccccc34)cs2)CC1 | 12% | ? | -11% | -34% | -7% | -17%
COc1ccc(NC2c3ccccc3C(=O)N2Cc2ccco2)cc1OC (stereo unspecified) | -10% | ? | -3% | ? | -7% | -15%
COc1ccc(C2=C(N3CCN(c4cc(Cl)ccc4C)CC3)c3ccccc3C2=O)cc1 | ? | 2.8µM* | 17% | 6.3µM* | · | ·
Cc1ccc(-c2n[nH]c(=S)n2/N=C/c2c(C)nn(-c3ccccc3)c2C)cc1 | 10% | -25% | -1% | 79µM* | 7% | -5%
Cc1ccc(-n2c(SCC(=O)N3CCCc4ccccc43)nc3c([nH]c4ccccc43)c2=O)cc1 | 21%[57 µM] | 0% | -1% | -19% | · | ·
COc1ccc(CCN(C)C/C=C/c2ccccc2[N+](=O)[O-])cc1OC | -18% | ? | -14% | 22µM* | -5% | -4%
COc1cccc(CNC(=O)CN2C(=O)CSc3ccc(S(=O)(=O)N4CCCC4)cc32)c1 | 47% | 4% | -7% | -12% | · | 3%
COc1ccc(N(CC(=O)N2CCN(C)CC2)S(=O)(=O)c2cc(C)ccc2OC)cc1Cl | 31% | -11% | -1% | -10% | · | -1%
Cc1ccc(-n2c(O)c(C=NCc3ccccn3)c3ccccc3c2=O)cc1 | 28% | 56µM* | -8% | -18% | -9% | -10%
CCCCCCCCCCOc1cc(OCCCCCCCCCC)cc(N(CC(=O)O)CC(=O)O)c1 | · | · | 50µM* | · | · | ·
CCOC(=O)c1cc(-c2ccc(F)cc2)n(CCC(=O)Nc2cc(OC)cc(OC)c2)c1C | ? | -14% | 17% | ? | · | ·
COc1ccc(CCNCC(O)COc2cccc(Br)c2)cc1OC (stereo unspecified) | ? | 50µM* | 18% | 1µM* | · | -1%
O=C(/C=C/c1ccc(-c2ccccc2[N+](=O)[O-])o1)c1ccc(Br)cc1 | -36% | 28µM* | 5% | ? | -27% | -14%
O=C(NNC1=NCCCCC1)c1ccccc1 | -22% | -8% | 6% | 3.2µM* | 0% | -3%
CC(N=Cc1cc([N+](=O)[O-])ccc1O)c1ccccc1 (stereo unspecified) | 25% | · | -3% | -11% | · | -17%
COc1ccc(NC(=O)C2CCN(S(=O)(=O)c3ccc4c(c3)CCCC(=O)N4)CC2)cc1Cl | 27% | 9%[57.1 µM] | 6% | 1% | · | ·
Cc1ccc(OCC(=O)Nc2ccc(N(C)C)cc2)cc1 | ? | -4% | 12% | ? | -17% | -4%
Nc1cc(N)nc(SCC(=O)Nc2ccc(Br)cc2Cl)n1 | -23% | 10% | -21% | -9% | 4% | 11µM*
O=C(NCc1ccc(F)cc1)c1cccc2c1C(=O)N(Cc1cccnc1)C2 | -6% | -3% | -4% | -13% | · | 27µM*
O=[N+]([O-])c1ccc(OCCN2CCNCC2)cc1 | ? | 50µM* | 6% | 25µM* | 16% | 2%
NS(=O)(=O)c1ccc(CCNC(=O)CCS(=O)(=O)c2ccc(Br)cc2)cc1 | 18µM* | 32µM* | -26% | 32µM* | · | ?
Cc1cc(C(=O)NCC(=O)O)c(C)o1 | 9% | 50µM* | -9% | -17% | · | 1%
Cc1oc(C)c2c(=O)cc(-c3ccc4c(c3)OCO4)cc(OC(=O)c3ccccc3Cl)c12 | -4% | 45µM* | 9% | 63µM* | · | ·
Cc1ccc(-c2cc(NC(=O)c3ccccc3Cl)on2)cc1 | 1% | -2% | 5% | -19% | · | ·
